Bioassay records: PubChem BioAssay, The Scripps Research Institute Molecular Screening Center
FBW7 act – human FBW7 E3 ligase activation, primary screen | Q969H0 | AlphaScreen FBW7–phospho-cyclin E peptide binding, activator screen | normalized activity (activation), % at 26.1 µM | 0.13% of 650,000 active | AID 1259310; in the data active = normalized activity above about 1.9%;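 also: purified mutant Fbw7 with reduced substrate affinity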
TEAD-YAP inh – TEAD-YAP interaction inhibition; HEK-TIYL cells, TEAD-Gal4/YAP UAS-luciferase luminescence; 1.4% of 640,000 active; inhibition, % at 9.12 µM; in the data active = inhibition above about 32%;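 also: 0% = median of test compound wells and 100% = reference inhibitor wells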
MITF primary – inhibitors of human MITF. inhibition, % at 2.6 µM. AlphaScreen MITF homodimerization, bead proximity signal. O75030. 0.91% of 650,000 active; in the data active = inhibition above about 50%;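 also: 0% = vehicle wells with protein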
GPR151 activ – activates the human receptor GPR151; activation, % at 11.2 µM; AID 1508602; PathHunter beta-arrestin GPR151 cells, luminescence; Q8TDV0; 1% of 650,000 active; in the data active = activation above about 4.9%;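 also: 0% = median of compound wells and 100% = cells with positive control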
Target sequence (Q8TDV0 whole entry, looked up): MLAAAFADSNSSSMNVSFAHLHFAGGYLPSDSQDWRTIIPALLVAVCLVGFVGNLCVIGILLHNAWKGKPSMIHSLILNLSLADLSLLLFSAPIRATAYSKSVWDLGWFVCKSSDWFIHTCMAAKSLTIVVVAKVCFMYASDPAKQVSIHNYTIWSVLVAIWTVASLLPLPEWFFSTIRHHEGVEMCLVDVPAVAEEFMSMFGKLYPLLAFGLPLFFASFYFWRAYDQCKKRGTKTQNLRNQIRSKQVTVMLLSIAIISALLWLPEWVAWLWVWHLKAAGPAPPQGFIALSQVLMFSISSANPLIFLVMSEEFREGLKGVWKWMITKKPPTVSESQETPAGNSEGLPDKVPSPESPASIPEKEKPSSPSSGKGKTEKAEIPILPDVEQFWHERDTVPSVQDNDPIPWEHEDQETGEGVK
MITF confirm – human MITF inhibition, confirmation; 16% of 4,700 active; inhibition, % at 2.6 µM; AlphaScreen MITF homodimerization, biotin/His-MITF beads; shares compounds with MITF primary;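 active = inhibition above a cutoff derived from the DMSO control wells, cut at about 28% in these data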;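 also: 0% = MITF dimer wells with DMSO only; inhibitors lower the bead chemiluminescence by keeping MITF from dimerizing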
AlphaScreen DR – counter-screen: compounds optically interfering with AlphaScreen; shares compounds with MITF primary; AID 1259373; IC50, µM; 6% of 480 active; AlphaScreen optical interference counterscreen, cell-free; call rule not given here
AlphaScreen intf2 – optically interferes with AlphaScreen signal; shares compounds with MITF primary; 7.6% of 4,700 active; LysRS AlphaScreen counterscreen, signal interference, triplicate; inhibition, % at 2.6 µM; AID 1259376;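 active = inhibition above a cutoff derived from the DMSO control wells, cut at about 30% in these data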
* marks the source's active call; other numbers are inactive results; i = inactive; . = no result shown; ! = repeats disagree. In the library only some 3.4% were active in any assay of this set; here they are far more common.

SMILES	FBW7 act	TEAD-YAP inh	MITF primary	GPR151 activ	MITF confirm	AlphaScreen intf2	others
COc1cccc(CNCC(=O)NCc2ccc3c(c2)OCO3)c1	0	4	60*	0	9	14
C/C=C/c1ccc(OCCN(C)C)c(OC)c1	0	2	73*	0	6	9
CCN(CC)c1ccc2cc(-c3nc(-c4ccc(Cc5ccccc5)cc4)cs3)c(=O)oc2c1	0	7	9	1	.	.
O=[N+]([O-])c1c(Cl)ccc2nsnc12	0	-1	0	1	.	.
O=C(NCCN1CCOCC1)c1cccc(-c2ccccc2)c1	0	-5	75*	0	11	6
CCOC(=O)c1c(C)n(-c2ccc(C)cc2)c2ccc(OCC(O)CN3CCN(CCO)CC3)cc12 (stereo unspecified)	0	-6	86*	-1	17	6
O=C(O)C1CCC(CN(Cc2cccc(Br)c2)C(=S)Nc2ccccc2F)CC1 (stereo unspecified)	0	11	7	0	.	.
C/C(=N/NC(=O)C1COc2cc3ccccc3cc2O1)c1ccccc1O (stereo unspecified)	0	6	-15	-1	.	.
CN(C)S(=O)(=O)c1ccc(C(=O)OCCCC(=O)c2cccs2)cc1	0	2	-5	3	.	.
Cc1ccccc1CN1CCN(CC2CC=CCC2)CC1 (stereo unspecified)	0	-9	68*	-2	-3	17
O=c1c2sccc2nc(SCc2cc(=O)n3ccccc3n2)n1Cc1ccc2c(c1)OCO2	1	-3	8	-2	.	.
Cc1ccc2c(c1)CN(CCC(=O)NCCc1nc(-c3cccnc3)n[nH]1)CC(C)O2 (stereo unspecified)	0	12	7	1	.	.
COc1ccc(CN2CCN(Cc3ccccc3C(F)(F)F)CC2)c(OC)c1OC	0	3	59*	-1	5	16
CC(C)CCNC(=S)NC(=O)c1ccccc1	0	-24	8	1	.	.
COc1nc2c(c(=O)n(C)c(=O)n2C)n1Cc1ccc(Cl)c(Cl)c1	0	7	8	0	.	.
Cc1ccc(C(=O)/C=C/Nc2ccccc2O)cc1	0	4	-31	-2	.	.
O=C1N[C@@H](CSCc2ccccc2)C(=O)N2CCN(C(=O)NCc3ccccc3)C[C@H]12	0	11	80*	-1	73*	-14	AlphaScreen DR=>6.5
COc1cc(CN2CCN(Cc3cc(OC)c4c(c3)OCO4)CC2)cc2c1OCO2	0	-4	54*	1	15	24
CC(NCc1cccnc1)C(=O)Nc1ccccc1 (stereo unspecified)	0	-1	75*	-1	11	10
CC(=O)CSc1nnc2n1CCN2c1ccccc1	0	-47	-4	-2	.	.
COCCN(C1CCN(CCc2ccc(Cl)cc2)CC1)S(=O)(=O)c1cccs1	0	9	63*	0	1	8
CCOC(=O)C1CCCN(CCc2ccccc2)C1 (stereo unspecified)	0	5	59*	2	-11	-5
COc1cc(CN2CCN(Cc3ccc4ccccc4c3)CC2)cc(OC)c1OC	0	0	60*	2	14	23
CCN(CC)c1ccc(C2C3=C(CC(C)(C)CC3=O)Nc3ccccc3N2C(=S)NC2CCCCC2)cc1 (stereo unspecified)	0	14	0	-1	.	.
CCc1ccc(CN2CCN(CC3CC=CCC3)CC2)cc1 (stereo unspecified)	0	-8	69*	-1	-4	1
SMILES	FBW7 act	TEAD-YAP inh	MITF primary	GPR151 activ	MITF confirm	AlphaScreen intf2	others
Cc1nc(SCC(=O)Nc2ccc(N3CCOCC3)cc2)c2c(C)c(C)sc2n1	0	4	2	-1	.	.
CCN(CC)C(=O)c1cc(-c2ccc(Cl)cc2Cl)on1	0	-77	13	0	.	.
COc1cccc(COC(=O)Nc2ccc(-c3cn[nH]c3)cc2N(C)CCN(C)C)c1	1	-16	68*	-1	73*	11	AlphaScreen DR=>6.5
CC1=C(C)CC2C(=O)N(c3ccccc3F)C(=O)C2C1 (stereo unspecified)	0	2	-7	1	.	.
OCc1cn(-c2ccccc2)nc1-c1ccc2c(c1)OCCO2	0	-82	-7	-2	.	.
COc1cc(OC)c(/C=N/N2CCN(Cc3cccc4ccccc34)CC2)c(OC)c1	-1	13	12	1	.	.
NC(=O)COC(=O)c1cc2c(s1)CCC2	0	10	62*	1	60*	15	AlphaScreen DR=>6.9
COc1ccc(OC)c(CN2CCN(Cc3ccccc3C(F)(F)F)CC2)c1	0	-1	71*	-1	9	-5
O=C(O)Cc1ccc(N=Cc2cccc([N+](=O)[O-])c2O)cc1	0	2	94*	0	-7	-6
CCOc1cc(/C=C2\SC(=N)N(c3ccc4c(c3)OCO4)C2=O)ccc1OCc1ccc(F)cc1	0	7	11	0	.	.
Nc1c(S(=O)(=O)O)cc(S(=O)(=O)O)c2cccc(O)c12	-1	9	46	0	.	.
COCC(=O)n1nc(NCc2ccc(OC)cc2)nc1NCc1ccc(OC)cc1	0	4	-16	3	.	.
O=C(CC(NCc1ccccn1)C(=O)O)Nc1ccc(Oc2ccccc2)cc1 (stereo unspecified)	0	2	90*	2	95*	100*
COCCNCCOCCOc1cc(C)cc(C(C)C)c1	0	1	53*	-1	5	6
O=C(C1CCN(Cc2ccccc2O)CC1)N1CCc2ccccc2C1	0	15	38	0	.	.
COc1cccc(C(=O)N2CCN(Cc3ccccc3C(F)(F)F)CC2)c1	0	-9	71*	1	12	11
CCC(C)c1ccccc1OCCCN1CCOCC1 (stereo unspecified)	0	10	61*	1	-8	11
COc1cccc(CN2CCN(C(=O)c3ccc(F)cc3)CC2)c1	0	7	60*	-2	52*	21	AlphaScreen DR=>5.3
O=C(c1ccncc1)N1CCN(Cc2cccc(Br)c2)CC1	0	14	65*	1	-3	-3
CN1CCN(Cc2cn(-c3ccccc3)nc2-c2ccc3c(c2)OCCO3)CC1	0	-4	77*	0	9	12
CNC(=O)c1cc2c(=O)n3cccc(C)c3nc2n(C)c1=N	1	13	18	-2	.	.
O=[N+]([O-])c1ccc(N2CCN(S(=O)(=O)c3ccccc3)CC2)cc1NC1CC1	0	4	71*	-1	7	10
Cc1oc2c(O)c(O)ccc2c(=O)c1-c1ccccc1Cl	0	-8	1	1	.	.
COCCOC(=O)C1=C(C)OC(N)=C(C#N)C1c1cc2c(C)ccc(C)c2[nH]c1=O (stereo unspecified)	0	-2	8	0	.	.
CC(NC(=O)CN(C)CC(=O)Nc1ccccc1Br)c1ccccc1 (stereo unspecified)	0	-1	66*	0	-25	1
CCCCNc1ncnc(N)c1[N+](=O)[O-]	0	21	-1	3	.	.
COc1ccc(CN2CCN(Cc3ccccc3Cl)CC2)cc1OC	0	0	71*	1	11	22
COc1cccc(Nc2nc(-c3ccccc3Cl)nc3ccccc23)c1	0	28	52*	0	3	9
